HCV inhibitor = qHTS Assay for Inhibitors of Hepatitis C Virus (HCV). Huh7.5.1 HCVcc-Cre infection, luciferase reporter, 44 h. hit rate 3.4% among 340,000. AID 651820, 2012. Potency, µM (doses to about 41.8 µM), for inactives: top-dose activity change, negative = inhibition, most hits filed as inhibitors; active = well fitted inhibition curve with a large enough effect; inconclusive = small, poorly fitted or top-dose-only effect, or another doubt; inactive = no such curve, though single readings can be large or run the other way; note: potency is the fitted concentration of half-maximal effect
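After 44 h co-culture of compound, cells and HCVcc-Cre (~0.5 moi), substrate is added for 15 min at room temperature and luciferase measured over 15 sec. Cells were seeded at 1,000/well and pre-cultured 4 h.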
HCMV antiviral = qHTS Assay for inhibitors of the human cytomegalovirus (HCMV); HFF cells, HCMV-luciferase reporter, 72 h; stronger effect = lower value; hit rate 4.5% among 410,000; activity change, negative = inhibition, % at 57.5 µM; in the data active = activity change below about -60%; inconclusive = no clear call, values can overlap the other calls; inactive = above about -39%
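Screen run at 2 compound doses on HFFs infected with reporter HCMV, MOI 1 PFU/cell. Luciferase activity from cell lysates at 72 h post infection gave inhibition relative to buffer-only and Salinomycin wells.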
MARV entry inh = qHTS for inhibitors of binding or entry into cells for Marburg Virus; Potency, µM (highest dose often 37.8 µM), inactives show at the highest dose activity change, negative = inhibition, hits mostly inhibitors; hit rate 1.8% among 300,000; Marburg virus pseudotyped entry inhibition, cell reporter; calls by dose curve; tested in HEK293 cells; note: potency is the fitted concentration of half-maximal effect
LASV entry inh = qHTS for Inhibitors of binding or entry into cells for Lassa Virus. AID 540256, 2011. Lassa virus pseudotype entry inhibition, cell reporter. hit rate 1.2% among 300,000. Potency, µM (top dose mostly 37.9 µM), for the others: top-dose activity change, negative = inhibition, usual class: inhibitors; calls by dose curve; tested in HEK293 cells; note: potency is the fitted concentration of half-maximal effect; nearly all actives have a fitted effect of over 50% in size
FMDV inh = High Throughput Screening for Foot and Mouth Disease Virus Antivirals | Potency, µM (titrated, usually from 57.9 µM), for inactives: at the top dose activity change, negative = inhibition, hits mostly inhibitors | FMDV antiviral cell-based qHTS | hit rate 1.2% among 410,000; calls by dose curve; tested in HEK293T cells; note: read-out not given here; potency is the fitted concentration of half-maximal effect; nearly all actives have a fitted effect of over 45% in size
The depositor's hits bear a star; ? = inconclusive; nt = no result shown; + = active, no number; [ ] = another dose, or the depositor's remark. Compounds with a hit are over-represented: about 7.9% of the library has one in this group of screens. % is set by controls: 0 for no effect and ±100 for the full control effect.

SMILES | HCV inhibitor | HCMV antiviral | MARV entry inh | LASV entry inh | FMDV inh
Cc1cc(=O)oc2c3c(cc(OCC(=O)Nc4cccnc4)c12)OC(C)(C)CC3 | ? | 2 | nt | nt | -21%
COc1ccccc1N(CC(=O)NCc1ccco1)S(=O)(=O)c1ccc(C)cc1 | 6% | -2 | 1%[46.1 µM] | 21% | -6%
COc1cc2c(cc1NC(=O)c1ccncc1)oc1ccccc12 | ? | nt | -1% | 13% | 11%
C/C(=N\Nc1nc(-c2ccccc2)cs1)c1cccs1 | 2.8µM* | 38 | ? | ? | 0%
O=C(CCCC(=O)Nc1cccc(Br)c1)N/N=C/c1cc([N+](=O)[O-])ccc1O | 0% | 20 | ? | -10%[46.1 µM] | -11%
O=C(c1ccc2c(=O)n(-c3ccccc3)c(=S)[nH]c2c1)N1CCCCC1 | ? | -92* | ? | ? | ?
CC(C)CC(NS(=O)(=O)c1ccccc1)C(=O)O (stereo not drawn) | 5% | -11 | -12% | -2% | 13%
CCCc1cc(-c2n[nH]c(C(=O)OCC)c2-c2cscn2)c(O)cc1O | ? | -87* | ? | ? | 35µM*
COc1ccc2c(c1)CCc1cnc(N)nc1-2 | ? | -68* | ? | 1% | 29%
C=C(C)c1cccc(C(C)(C)NC(=O)Nc2ccc(C)cn2)c1 | 8.9µM* | -39 | -27% | -14% | -21%
Cc1ccc(NC(=S)NCCc2c[nH]c3ccccc23)cc1 | ? | 1 | 9% | -21% | 39%
Cc1nn(-c2ccccc2)c2nc(-c3ccncc3)cc(C(=O)NCc3ccco3)c12 | ? | 87 | ? | -9% | 10%
Cc1cccc(N2CCN(C(=O)CS(=O)(=O)c3cccc4nsnc34)CC2C)c1 (stereo not drawn) | nt | -11 | nt | -2%[46.1 µM] | 2%
COc1cc(/C=C/c2ccc3cccc([N+](=O)[O-])c3n2)ccc1OCC(=O)O | 8% | 0 | nt | nt | 30%
COc1ccc(-n2nc(C(=O)Nc3ccccc3OC)c3c4ccccc4n(C)c3c2=O)cc1Cl | nt | 13 | nt | ? | -8%
CC(=O)N1CCCc2cc(S(=O)(=O)N(C)CC(=O)Nc3ccc(C(C)C)cc3)ccc21 | nt | -32 | nt | -28%[46.1 µM] | -18%
CC(=O)c1c(C)n(C)c2ccc(O)cc12 | -6% | -7 | -1% | 16% | -8%
CCOC(=O)Cc1csc(NC(=S)NC(=O)c2ccc(C)cc2)n1 | -2% | -96* | nt | nt | -1%
COc1ccc(CN2CCN(C(=O)Cn3ncn4cccc4c3=O)CC2)c(OC)c1OC | ? | -64* | nt | nt | ?
Nc1nc(=S)c2ncn([C@@H]3O[C@H](CO)[C@@H](O)[C@H]3O)c2[nH]1 | 2.2µM* | -89* | nt | nt | -30%
CN(Cc1ccccc1)C(=O)c1cccc(NC(=O)Cc2ccc(NC(=O)C3CCN(C(=O)CCc4ccccc4)CC3)cc2)c1 | 2.2µM* | -91* | nt | nt | 18µM*
COCCCN=C1NN=C(c2cc(C)n(Cc3ccco3)c2C)CS1 | -3% | 19 | 16µM* | ? | 4%
S=C(NCc1ccc2c(c1)OCO2)NC1CCN(Cc2ccccc2)CC1 | ? | -78* | ? | ? | 21%
CC(C)C(=O)c1cn(Cc2ccccc2C#N)c2ccccc12 | ? | 4 | ? | -23% | -26%
C#Cc1ccc([C@H]2C=C(C(=O)N3CCN(Cc4ccccc4)CC3)O[C@@H](OCc3ccc(CO)cc3)C2)cc1 | ? | -76* | nt | nt | -28%
SMILES | HCV inhibitor | HCMV antiviral | MARV entry inh | LASV entry inh | FMDV inh
CC(C)(C)C(=O)N1CCN(c2ccnc3cc(Cl)ccc23)CC1 | ? | -98* | nt | nt | ?
CCOc1ccc(NC(=O)CSc2ccccc2N)cc1 | -14% | 82 | 3.5µM* | nt | 73%
Cc1c(OCC(=O)NCC(O)c2ccccc2)ccc2c(-c3ccccc3)cc(=O)oc12 (stereo not drawn) | 32µM* | ? | nt | nt | -10%
COc1ccccc1NS(=O)(=O)c1ccc(C(=O)NCc2ccncc2)cc1 | -7% | + | nt | nt | -1%
COCCCn1c(N)c(C(=O)NCCC(C)C)c2nc3ccccc3nc21 | 8.9µM* | -27 | ? | -10% | -13%
O=C1NC(Cc2ccc(O)cc2)c2nc3ccc(F)cc3c(=O)n2-c2cc3ccccc3cc21 (stereo not drawn) | nt | -101* | nt | nt | ?
CN(C)/C=N/c1nc(-c2ccc3ccccc3c2)cs1 | ? | 129 | ? | 10µM* | 6%
CC(N)=NCCCC(N)C(=O)O (stereo not drawn) | nt | nt | 2% | nt | nt
Cc1ccc2c(c1)-n1c(nc3ccccc3c1=O)C(Cc1ccc(O)cc1)NC2=O (stereo not drawn) | 1% | 2 | nt | nt | nt
CC(=O)OCCNc1cc(SCc2ccco2)c2nonc2c1[N+](=O)[O-] | ? | nt | ? | 0% | 32µM*
O=C(CCl)c1cc2c3c(c1)CC(=O)N3CCC2 | -13% | 25 | ? | 2%[46.1 µM] | 22µM*
C=CCc1ccc(OCCCCN2CC(C)CC(C)C2)c(OC)c1 (stereo not drawn) | -14% | -28 | 7.1µM* | ? | -23%
Cc1ccc(N(CC(=O)NCCc2ccc(F)cc2)S(=O)(=O)c2ccc(Cl)c([N+](=O)[O-])c2)c(C)c1 | 10µM* | -1 | ? | 23µM* | ?
Cc1c(OCC(=O)NCc2ccccn2)ccc2c(-c3ccccc3)cc(=O)oc12 | 12% | 4 | nt | nt | -19%
O=C(CN(c1cccc(C(F)(F)F)c1)S(=O)(=O)c1ccc(Cl)c([N+](=O)[O-])c1)NCc1ccccc1Cl | ? | 45 | ? | ? | 40µM*
COc1cc(C2c3cc4c(cc3C(OC3OC5COC(C)O[C@@H]5C(O)C3O)C3COC(=O)C23)OCO4)cc(OC)c1O (stereo partly drawn) | nt | nt | nt | nt | 2%
Cc1ccc(S(=O)(=O)N[C@H]2CC[C@@]34CCCN3C(=O)CCC[C@H]4[C@H]2Cc2ccccc2)cc1 | nt | -18 | nt | nt | nt
COc1ccc(S(=O)(=O)NCc2ccncc2)cc1NC(=O)c1ccc(Cl)cc1 | ? | -63* | ? | ? | -6%
COc1ccc(N2CCN(C(=O)c3cn(C)c(=O)c4c3c3ccccc3n4C)CC2)cc1 | 12% | 183 | -7% | -2% | 40%
COc1cc(OC)cc(C(=O)Oc2c(CN3CCOCC3)cc(Cl)c3cccnc23)c1 | -27% | ? | -16%[46.1 µM] | ? | 10%
CN(c1ccccc1)S(=O)(=O)c1cccc(NC(=O)c2ccc3ncsc3c2)c1 | 11µM* | 0 | ? | ? | 35µM*
CCOc1ccc(NC(=O)CSCC(=O)O)cc1 | 11% | 7 | 13% | 3% | -5%
COc1ccc2c(Sc3ccccc3)c(C(=O)NCc3ccc(OC(C)C)cc3)[nH]c2c1 | nt | 21 | ? | 0%[46.1 µM] | 0%
NC(=O)c1ccsc1NC(=O)COC(=O)Cc1cccc2ccccc12 | ? | -26 | 7.1µM* | -28% | 32µM*

Source: PubChem (National Center for Advancing Translational Sciences (NCATS))
